Reference: ChEMBL document CHEMBL3988442, “University of Dundee, Small-Polar-MMV Screening Library” (2021)

Target: T1, Aspartate--tRNA(Asp/Asn) ligase (Mycobacterium tuberculosis (strain ATCC 25618 / H37Rv)) (UniProt P9WFW3); note: in the data most compounds retested in dose-response had high values
T1 sequence (whole entry): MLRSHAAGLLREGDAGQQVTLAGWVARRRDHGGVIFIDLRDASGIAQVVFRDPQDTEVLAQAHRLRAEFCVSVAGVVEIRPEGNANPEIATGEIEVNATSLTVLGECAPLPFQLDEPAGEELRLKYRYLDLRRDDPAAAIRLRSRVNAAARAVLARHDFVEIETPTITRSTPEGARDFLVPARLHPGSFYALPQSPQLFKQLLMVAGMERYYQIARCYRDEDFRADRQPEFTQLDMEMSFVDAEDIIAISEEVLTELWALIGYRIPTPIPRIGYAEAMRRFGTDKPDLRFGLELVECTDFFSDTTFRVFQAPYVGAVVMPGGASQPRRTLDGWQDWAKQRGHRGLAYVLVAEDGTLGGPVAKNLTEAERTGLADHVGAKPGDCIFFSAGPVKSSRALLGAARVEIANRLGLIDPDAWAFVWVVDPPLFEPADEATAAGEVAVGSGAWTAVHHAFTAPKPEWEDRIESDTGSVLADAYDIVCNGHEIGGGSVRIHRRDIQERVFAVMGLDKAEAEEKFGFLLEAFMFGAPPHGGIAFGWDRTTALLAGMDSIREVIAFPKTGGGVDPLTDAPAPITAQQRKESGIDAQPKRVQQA
Test: Assay for Asp RNA synthetase-1 from Mycobacterium tuberculosis
Assay type: functional
Design: scale not given: direction of the effect not stated beside the values
Conditions: 30 µM

| SMILES | Percent Effect |
| --- | --- |
| O=C(C1=CCCC1)N1CCC[C@]2(C[C@@H](Oc3ncccc3F)CO2)C1 | 0.0684% |
| CCN(CC)CCNC(=O)c1cnc(C(C)(C)C)s1 | -0.45% |
| CCn1nc(C)c2ccn(CC(=O)NC3CCCC3)c(=O)c21 | 4.68% |
| COc1ccc(NC(C)C(=O)NCCc2cccs2)cc1F (stereo not given) | 7.04% |
| CCn1cc(CN2C[C@@H]3CCCN3C[C@@H]2CCSC)c(C)n1 | -0.662% |
| Cc1ccc(NC(=O)C2CSCN2C(=O)c2cnccn2)c(C)c1 (stereo not given) | 1.01% |
| NC(=O)Nc1cccc(Oc2ccccn2)c1 | -2.58% |
| Cc1c(C)n(-c2ccccn2)c2nc3c(c(N)c12)CCCC3 | -3.86% |
| Cc1noc([C@@H]2CC[C@@H]3[C@@H](CCN3S(=O)(=O)c3cccnc3)O2)n1 | 0.127% |
| CCc1ccc(OCC(O)CN2CCC(O)CC2)cc1 (stereo not given) | 3.31% |
| CCc1ccc(CNC(=O)NC(C)CN2CCOCC2)s1 (stereo not given) | 1.38% |
| COCCO[C@H]1CCN(C(=O)c2ccc[nH]2)[C@H]1Cc1ccncc1 | -0.0147% |
| Fc1cccc(N2CCCC3(CN(Cc4ccncc4)CCO3)C2)c1 (stereo not given) | 5.63% |
| Cc1ccc(-c2cn[nH]c2C2CCCN(c3nccc(N)n3)C2)cc1 (stereo not given) | 2.79% |
| COc1ccnc(C(=O)N2CCCC(c3noc(C)n3)C2)c1 (stereo not given) | 0.885% |
| COc1ccc2c(c1)OCC(CNC(=O)c1ccncc1)C2 (stereo not given) | -2.83% |
| O=C1CCCc2nccc(-c3ccccc3)c21 | 1.6% |
| Cc1cnc2c(S(=O)(=O)NCC3CCS(=O)(=O)C3)cccc2c1 (stereo not given) | 3.04% |
| Cc1nnc(NCC2(c3ccccc3)CC2)c(C#N)c1C | 1.73% |
| Cc1cc2nc(SCC(=O)N3CCCC3)n(-c3ccccc3)c(=O)c2[nH]1 | 15.3% |

Target: Shiga toxin 2 (Escherichia coli O157:H7) (UniProt P09385+P09386)
Test: E. coli 0.157:H7 Shiga Toxin SOP - stx2 screening assay
Assay type: functional
Design: scale not given: direction of the effect not stated beside the values
Conditions: 30 µM

| SMILES | Percent Effect |
| --- | --- |
| COCc1noc(-c2ccc(N3CCCCC3CO)nc2)n1 (stereo not given) | -5% |
| CC(=O)c1ccc(N2CCC(CO)(CCOc3ccccc3)CC2)nc1 | -31.2% |
| Cc1cc(C)n(CCCNC(=O)C(C)NC(=O)c2ccccc2Cl)n1 (stereo not given) | -4.43% |
| COCC1CN(Cc2ccc(C)o2)Cc2cn(C)nc21 (stereo not given) | -13.2% |
| CC(=O)Nc1nc(C2CCN(CC(N)=O)CC2)cs1 | -8.65% |
| CCc1nnc2n1CCN(C(=O)COCCc1ccccc1)C2 | 24.8% |
| CN1C[C@H]2CCN(C(=O)NC3CCCC3)CC[C@H]2S1(=O)=O | -19.5% |
| Cc1ccc(N2CCCC(NCC(=O)NC3CCOCC3)C2)nn1 (stereo not given) | -27.9% |
| Cc1cc(C)c(CNC(=O)NCC2CCCO2)c(=O)[nH]1 (stereo not given) | 24.8% |
| O=C(NCC(O)c1cccs1)c1cccc(Cl)c1 (stereo not given) | -20.5% |
| CC(C)CN1C(=O)C2(CCN(Cc3nccs3)C2)c2ccccc21 (stereo not given) | -65.4% |
| COC(=O)C1CCN(c2cncc(-n3nc(C)cc3C)n2)CC1 | -51.5% |
| CC(C)NS(=O)(=O)c1cc(C(=O)O)cc(-c2ccc(CN(C)C)cc2)c1 | -20.1% |
| Cn1ncc2c(NCCOc3ccc(F)cc3)nc(C3CCCC3)nc21 | -46.7% |
| CCc1nc(C)c(C(=O)NCCNc2ncccn2)s1 | 30.3% |
| O=C(Cc1ccc2c(c1)CCC2)NCCNc1ncccn1 | 7.96% |
| Cc1nccc(CNC(=O)NCCOc2ccc(F)c(F)c2)n1 | -21% |
| CC(=O)N1[C@H](Cn2cncn2)C[C@@H]2CN(S(C)(=O)=O)CC[C@@H]21 | -36.4% |
| Cc1cccc(-n2cc(C(=O)N3CCCC(n4cccn4)C3)nn2)c1 (stereo not given) | -13.8% |
| COc1cc(NC(=O)Cn2ccc3sc(C)cc3c2=O)cc(OC)c1 | 0.557% |

| SMILES | Percent Effect |
| --- | --- |
| O=C(C1=CCCC1)N1CCC[C@]2(C[C@@H](Oc3ncccc3F)CO2)C1 | 7.81% |
| CCN(CC)CCNC(=O)c1cnc(C(C)(C)C)s1 | 17.4% |
| CCn1nc(C)c2ccn(CC(=O)NC3CCCC3)c(=O)c21 | 12.1% |
| COc1ccc(NC(C)C(=O)NCCc2cccs2)cc1F (stereo not given) | -24.3% |
| CCn1cc(CN2C[C@@H]3CCCN3C[C@@H]2CCSC)c(C)n1 | 5.06% |
| Cc1ccc(NC(=O)C2CSCN2C(=O)c2cnccn2)c(C)c1 (stereo not given) | -39.3% |
| NC(=O)Nc1cccc(Oc2ccccn2)c1 | -11.9% |
| Cc1c(C)n(-c2ccccn2)c2nc3c(c(N)c12)CCCC3 | -68.1% |
| Cc1noc([C@@H]2CC[C@@H]3[C@@H](CCN3S(=O)(=O)c3cccnc3)O2)n1 | -18.4% |
| CCc1ccc(OCC(O)CN2CCC(O)CC2)cc1 (stereo not given) | 16.1% |
| CCc1ccc(CNC(=O)NC(C)CN2CCOCC2)s1 (stereo not given) | -4.66% |
| COCCO[C@H]1CCN(C(=O)c2ccc[nH]2)[C@H]1Cc1ccncc1 | -2.78% |
| Fc1cccc(N2CCCC3(CN(Cc4ccncc4)CCO3)C2)c1 (stereo not given) | -4.22% |
| Cc1ccc(-c2cn[nH]c2C2CCCN(c3nccc(N)n3)C2)cc1 (stereo not given) | -37.9% |
| COc1ccnc(C(=O)N2CCCC(c3noc(C)n3)C2)c1 (stereo not given) | 1.38% |
| COc1ccc2c(c1)OCC(CNC(=O)c1ccncc1)C2 (stereo not given) | 17.7% |
| O=C1CCCc2nccc(-c3ccccc3)c21 | -14.1% |
| Cc1cnc2c(S(=O)(=O)NCC3CCS(=O)(=O)C3)cccc2c1 (stereo not given) | -5.77% |
| Cc1nnc(NCC2(c3ccccc3)CC2)c(C#N)c1C | 15.4% |
| Cc1cc2nc(SCC(=O)N3CCCC3)n(-c3ccccc3)c(=O)c2[nH]1 | -24.4% |
